Here are results for 34 compounds from PubChem BioAssay (NCATS).

Each structure is given as a SMILES string. Results filed as inconclusive are left out. Active and inactive are the calls of the source. Calls come from the whole dose curve.
% is set by controls: 0 for no effect and ±100 for the full control effect; potency is the fitted concentration of half-maximal effect.

The test is described as follows: Validation screen for inhibitors of Lassa infection (AID 463096). The following applies: Lassa virus infection, cell-based; series mostly up to 46.1 µM; activity change, negative = inhibition: at the top concentration.
Consider `CCCCNc1ccc(C(=O)OCCN(C)C)cc1`, for which the “activity change, negative = inhibition” value is 3.36% (inactive).

With `Cc1ccc(/C(=C\CN2CCCC2)c2ccccn2)cc1`, the “activity change, negative = inhibition” value is -46% (inactive).

Turning to `O=C(CCCN1CCC(O)(c2cccc(C(F)(F)F)c2)CC1)c1ccc(F)cc1`, the “activity change, negative = inhibition” value is -37.3% (inactive).

In the case of `O=C(c1ccc(F)cc1)C1CCN(CCn2c(=O)[nH]c3ccccc3c2=O)CC1`, the “activity change, negative = inhibition” value is -6.91% (inactive).

On to `CCOC(=O)C1=C[C@]2(CC)CCCN3CCc4c(n1c1ccccc41)[C@@H]32`, for which the “activity change, negative = inhibition” value was -28.6% (inactive).

`Nc1c2c(nc3ccccc13)CCCC2O` (centres undefined): the “activity change, negative = inhibition” value is -11.4% (inactive).

For `CCCn1cnc2c1c(=O)n(CCCCC(C)=O)c(=O)n2C`, the “activity change, negative = inhibition” value was -12.2% (inactive).

Regarding `Cn1c(=O)c2c(ncn2C)n(C)c1=O`, the “activity change, negative = inhibition” value is -6.44% (inactive).

In the case of `CC(C(O)c1ccc(O)cc1)N1CCC(Cc2ccccc2)CC1` (centres undefined), the “activity change, negative = inhibition” value is -45.1% (inactive).

Regarding `Clc1ccc(Cn2c(CN3CCCC3)nc3ccccc32)cc1`, the “activity change, negative = inhibition” value is -22.1% (inactive).

In the case of `NS(=O)(=O)c1cc2c(cc1Cl)NCNS2(=O)=O`, the “activity change, negative = inhibition” value is -17.8% (inactive).

For the compound `C=Cc1c(C)c2cc3[nH]c(cc4nc(cc5nc(cc1[nH]2)C(C)=C5CCC(=O)O)C(CCC(=O)O)=C4C)c(C)c3C=C`, the “activity change, negative = inhibition” value is 8.55% (inactive).

For `O=C(O)CP(=O)(O)O`, the “activity change, negative = inhibition” value is 22% (inactive).

As for `CCCCC1C(=O)N(c2ccccc2)N(c2ccccc2)C1=O`, the “activity change, negative = inhibition” value is -17.9% (inactive).

`O=C(CCNNC(=O)c1ccncc1)NCc1ccccc1`: the “activity change, negative = inhibition” value was -1.99% (inactive).

In the case of `CCn1ccnc1CC1COc2ccccc2O1` (centres undefined), the “activity change, negative = inhibition” value is 11.7% (inactive).

`C[C@]12C=CC(=O)C=C1CC[C@H]1[C@@H]3C[C@@H](O)[C@](O)(C(=O)CO)[C@@]3(C)C[C@H](O)[C@@]12F`: the “activity change, negative = inhibition” value is -9.77% (inactive).

For `O=C(Nc1ccc([N+](=O)[O-])cc1Cl)c1cc(Cl)ccc1O`, the Potency is 5.01 µM (active).

As to `NCCc1ccc(O)c(O)c1`, the “activity change, negative = inhibition” value was -19.6% (inactive).

Turning to `COc1nc(C)nc(Cl)c1NC1=NCCN1`, the “activity change, negative = inhibition” value was 7.52% (inactive).

Consider `CC(C)NCC(O)COc1ccc(COCCOC(C)C)cc1` (centres undefined), for which the “activity change, negative = inhibition” value was -2.19% (inactive).

In the case of `CCNC(=O)N1CCN(CCCC(c2ccc(F)cc2)c2ccc(F)cc2)CC1`, the “activity change, negative = inhibition” value was -4.65% (inactive).

Take `CN(C)CCOC(c1ccccc1)c1ccccc1`: the “activity change, negative = inhibition” value is -37.8% (inactive).

For the compound `C[C@]12CCC(=O)C=C1CC[C@@H]1[C@@H]2C(=O)C[C@@]2(C)[C@H]1CC[C@]2(O)C(=O)CO`, the “activity change, negative = inhibition” value is 31.1% (inactive).

`C[C@]12CCC(=O)C=C1CC[C@@H]1[C@@H]2CC[C@@]2(C)[C@H]1CC[C@]2(O)C(=O)CO`: the “activity change, negative = inhibition” value was 5.99% (inactive).

On to `NCCc1cnc[nH]1`, for which the “activity change, negative = inhibition” value is 4.44% (inactive).

For the compound `Cc1ccc(=O)n(-c2ccccc2)c1`, the “activity change, negative = inhibition” value is 12.4% (inactive).

As for `COc1ccc(CCN(C)CCCC(C#N)(c2cc(OC)c(OC)c(OC)c2)C(C)C)cc1OC` (centres undefined), the “activity change, negative = inhibition” value was -4.33% (inactive).

On to `O=C1CC2(CCCC2)CC(=O)N1CCCCN1CCN(c2ncccn2)CC1`, for which the “activity change, negative = inhibition” value was 5.16% (inactive).

As for `C=CCc1ccccc1OCC(O)CNC(C)C` (centres undefined), the “activity change, negative = inhibition” value was 14.9% (inactive).

Regarding `COC(=O)[C@@H](N)Cc1ccc(O)c(O)c1`, the “activity change, negative = inhibition” value was 8.42% (inactive).

In the case of `CN(C)CCN(Cc1cccs1)c1ccccn1`, the “activity change, negative = inhibition” value is 56.6% (inactive).

With `CCCOc1ccccc1-c1nc2n[nH]nc2c(=O)[nH]1`, the “activity change, negative = inhibition” value is 24.1% (inactive).

`CCOC(=O)C(C)(C)Oc1ccc(Cl)cc1`: the “activity change, negative = inhibition” value was 4.17% (inactive).
